Reference: PubChem BioAssay (NCATS)
“And” between values parts separate entries of the source, which are not always exact repeats. Equal values may be shown once. Inconclusive results are not listed. The source made the active and inactive calls. Calls come from the whole dose curve.

Assay: qHTS Assay for Lipid Storage Modulators (AID 1519); for activity change, negative = inhibition: % is set by controls: 0 for no effect and ±100 for the full control effect
Conditions: Drosophila S3 cells, BODIPY lipid droplet/cell ratio, laser cytometry, cells loaded with oleic acid; for activity change, negative = inhibition: at 57.5 µM (top of the series)
Excerpt: NIH Molecular Libraries Probe Production Centers Network [MLPCN]
NIH Chemical Genomics Center [NCGC]
Assay Submitter (PI): Beller, Mathias; Max-Planck-Institut fur Biophysikalische Chemie
NCGC Assay Overview: Storing lipids as a reservoir for energy or the anabolism of elementary metabolites is a common feature of probably all cells and is conserved from bacteria to humans. The universal cellular lipid storage organelle is the so-called lipid storage droplet (LD). Although ubiquitous, LDs share a simple structure composed of a hydrophobic core that harbors the storage lipids, which is shielded by a droplet-specific phospholipid monolayer to which proteins are attached. The current model of LD biogenesis involves an incorporation of the lipid core into the membrane leaflets of the endoplasmic reticulum (ER) followed by a subsequent budding-like maturation of a LD, which ultimately pinches off. Once released, LD volume can increase by localized lipogenesis or fusion of existing droplets. Storage lipids are re-mobilized enzymatically by lipase activity. Lipase regulation in the adipocyte is heavily studied and involves multiple components including catecholamine signaling, the LD-associated proteins Perilipin and comparative gene identification-58 (CGI-58) and at least two lipases named hormone sensitive lipase (HSL) and adipocyte triglyceride lipase (ATGL). LD regulation outside of the adipocyte is poorly understood and only few components are known. However, there is an urgent need to learn more about ectopic fat depots as mislocalized storage of lipids, for example in the liver or muscle, is an eminent health problem associated with insulin resistance or the metabolic syndrome. We developed a laser-scanning cytometer assay to enable 1,536-well screening and combined the results of the small molecules screen with an RNAi database based on lipid storage.
NCGC Assay Protocol Summary:
We dispensed 4 uL of cells at 1.25 x 10^6 cells/mL into LoBase Aurora COC 1,536-well plates (black walled, clear bottom) with a bottle-valve solenoid-based dispenser (Aurora) to obtain 5,000 cells/well. Triacsin C (Sigma-Aldrich T-4540), an inhibitor of long-chain fatty acyl CoA synthetase that blocks synthesis of triglycerides, was used as a positive control for lipid under-storage. A total of 23 nL of compound solution of different concentrations were transferred to the assay plates using a Kalypsys pin tool equipped with a 1,536-pin array containing 10-nL slotted pins (FP1S10, 0.457-mm diameter, 50.8 mm long; V&P Scientific). One microliter of oleic acid (400 uM) was added, and the plate was lidded with stainless steel rubber gasket lined lids containing pinholes. […] Fluorescence was detected by excitation of the fluorophores with a 488-nm laser on an Acumen Explorer (TTP Lab Tech). The total intensity in channel 1 (500-530 nm) reflected lipid droplet accumulation. […] The ratio of the total intensity in PMT channel 1 over total intensity of channel 3 was also calculated. Percent activity was computed relative to an internal control (100% inhibited lipid droplet deposition due to the presence of 20 uM Triacsin C), which was added to 32 wells/plate.

[1] = measured here: cell count channel max response
[2] = measured here: lipid channel max response

| SMILES | activity change, negative = inhibition | max response [1] | max response [2] |
| --- | --- | --- | --- |
| O=C(c1ccncc1)N1CCC2(CCN(Cc3nccs3)CC2)CC1 | -1.51% (inactive) | 5.19% | 5.04% |
| CN(C)C(=O)c1ccc(-c2cncnc2NCc2cccs2)cc1 | 6.52% (inactive) | 22.2% | 27.8% |
| COc1cc(C)c(C(=O)Oc2cc(C)c(C(=O)O)c(O)c2C)c(OC)c1C | 7.39% (inactive) | 9.06% | 19.2% |
| NC(=NCc1ccc(Cl)c(Cl)c1)NC(=O)c1nc(Cl)c(N)nc1N | 0.442% (inactive) | -3.02% | -2.51% |
| COc1cccc(-c2cc(NCCc3c[nH]c4ccc(OC)cc34)ncn2)c1 | 7.02% (inactive) | 8.88% | 13.2% |
| COc1ccc(NC(=O)N2CC3(CCN(C(=O)c4csnn4)CC3)C2)cc1 | 6.22% (inactive) | 7.84% | 18.1% |
| O=C(c1cnccn1)N1CCC[C@@]2(CCN(c3ccccn3)C2)C1 | 3.99% (inactive) | 24.1% | 26.9% |
| COc1ccc(C(=O)N2CCC3(CCCN(c4ccccc4)C3)CC2)cc1 | -17.3% (inactive) | 1.98% | -15% |
| N#Cc1ccc(CN2CC[C@@]3(CCCN(C(=O)c4cccc(F)c4)C3)C2)cc1 | -0.514% (inactive) | 0.82% | 2.5% |
| CC(=O)OC1CC[C@]2(C)C(CC(OC(C)=O)[C@@]3(C)C4=CC(=O)OC(c5ccoc5)[C@]4(C)CCC23)C1(C)C (some centres not stated) | -24.5% (inactive) and -12.6% (inactive) and 0.61% (inactive) | 6.99% and 9.73% and 16% | -14.8% and -4.52% and 18.3% |
| COc1ncc2nc(-c3ccc(Cl)cc3)c(=O)n(-c3ccccc3)c2n1 | -0.888% (inactive) | 12% | 16.2% |
| COc1ccc(C(=O)N2CCC3(CCCN(Cc4ccccc4)C3)CC2)cc1 | 4.53% (inactive) | 1.31% | 6.86% |
| CS(=O)(=O)N1CCC2(CC1)CN(C(c1ccccc1)c1ccccc1)C2 | -2.92% (inactive) | -5.26% | -3.93% |
| c1cncc(CNc2nc(-c3ccc4c(c3)OCO4)nc3ccccc23)c1 | 6.87% (inactive) | 10.1% | 18% |
